Hits are enriched below; roughly 5.2% of the tested compounds scored in any of these assays.
mIDH1 inhibitor – human IDH1 R132H inhibition | 0.093% of 390,000 active | AID 602179 | Potency, µM (top dose mostly 76.6 µM), inactives show top-dose activity change, negative = inhibition, usual class: inhibitors | IDH1-R132H enzyme, NADPH consumption, diaphorase/resazurin fluorescence; further: nearly all actives have a fitted effect of over 65% in size
Target sequence (O75874 whole entry R132H, stated change not applied): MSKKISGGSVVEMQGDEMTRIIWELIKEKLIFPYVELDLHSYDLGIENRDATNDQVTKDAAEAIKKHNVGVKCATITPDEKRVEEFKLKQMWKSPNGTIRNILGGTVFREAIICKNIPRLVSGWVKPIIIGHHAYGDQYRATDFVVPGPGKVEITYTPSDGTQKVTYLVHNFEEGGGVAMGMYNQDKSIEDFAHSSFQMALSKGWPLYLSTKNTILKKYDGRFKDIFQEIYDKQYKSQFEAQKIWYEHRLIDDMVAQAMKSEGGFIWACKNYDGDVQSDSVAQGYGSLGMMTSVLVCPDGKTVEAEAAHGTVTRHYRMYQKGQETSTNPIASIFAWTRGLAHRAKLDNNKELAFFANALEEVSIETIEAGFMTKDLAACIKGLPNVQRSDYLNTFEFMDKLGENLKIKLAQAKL
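IDH1-R132H (0.5 ug/mL dispensed) in pH 7.5 Tris buffer was preincubated 30 min with compound, then given a substrate mix of 0.016 mM NADPH and 2 mM alpha-KG for 80 min at room temperature; remaining NADPH was read by diaphorase/resazurin fluorescence.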
PLK1 PBD block – PLK1 (human) polo-box domain binding inhibition; Plk1 PBD binding of FITC phosphopeptide, fluorescence polarization; Potency, µM, inactives show max response, negative = inhibition, hits mostly inhibitors; 2.8% of 360,000 active; AID 720504; further: series mostly up to about 57 µM; nearly all actives have a fitted effect of over 65% in size
TrxR1 substrate – is turned over as a substrate by rat TrxR1; O89049; purified TrxR1 substrate turnover, NADPH consumption readout; Potency, µM (doses to about 114 µM), without a hit: at the highest dose activity change, negative = substrate turnover; 0.01% of 390,000 active; AID 588456; further: nearly all actives have a fitted effect of over 50% in size
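Rat TrxR1, dispensed at 90 nM, was prereduced with 400 uM NADPH (final) for 5 min at ~22 deg C, then incubated with compound 15 min before 400 uM selenite. A first-read NADPH fluorescence drop versus no-compound background flagged substrates.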
Sfp inh – blocks B. subtilis Sfp PPTase activity; Biochemical Sfp PPTase activity, qHTS; Potency, µM, for inactives: largest response in the series, negative = inhibition, most hits filed as inhibitors; 3.5% of 310,000 active; AID 1490;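 further: the enzyme is Sfp with the accession as filed and its product quenches rhodamine fluorescence; 0% = enzyme reaction without inhibitor and -100% = no enzyme wells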
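After 15 min at room temperature with compound, 15 nM Sfp received 5 uM rhodamine-CoA plus 12.5 uM BHQ-2-ybbR (50 mM Hepes pH 7.6, 10 mM MgCl2). Rate came from the fluorescence difference over 30 min, ex 525/em 598 nm.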
TrxR1 inh – blocks rat thioredoxin reductase 1; recombinant rTrxR1, NADPH fluorescence consumption, selenite substrate; Potency, µM (series often up to 114 µM), without a hit: at the top dose activity change, negative = inhibition, most hits filed as inhibitors; 1% of 390,000 active; further: nearly all actives have a fitted effect of over 65% in size
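Rat TrxR1 (90 nM in the dispensed reagent) was pre-reduced with 400 uM NADPH for 5 min at room temperature, then incubated with compound for 15 min. After 400 uM selenite was added, NADPH fluorescence (Ex 340/Em 450 nm) was followed for 8 min.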
VDR inhibitor – inhibitors of human vitamin D receptor; P11473; VDR-SRC2-3 peptide fluorescence polarization, 2 h; Potency, µM, for inactives: max response, negative = inhibition, most hits filed as inhibitors; 0.93% of 400,000 active
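Compounds are added to VDR with labelled SRC2-3 coactivator peptide and held 2 h at room temperature. Inhibition of the VDR–peptide interaction is then read as a change in fluorescence polarization.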
Active calls of the source: *; ? = inconclusive; / = not tested or not shown; [ ] = dose if it differs, or a comment. The call rests on the fitted dose curve; in most records, active means well fitted curve in the direction sought with a large enough effect; inconclusive means small, poorly fitted or top-dose-only effect, or another doubt; inactive means no such curve, though single readings can be large; an effect the other way counts as inactive or inconclusive. Unless noted, on the % scale 0 is the no-effect control and ±100 the full control effect; potency means the concentration at half of the fitted maximal effect.

SMILES	mIDH1 inhibitor	PLK1 PBD block	TrxR1 substrate	Sfp inh	TrxR1 inh	VDR inhibitor
COC(=O)C12CC3=CC(CC3=O)Cc3ccccc3[C@@H]1CNC2=O (stereo not given in full)	/	/	/	25%	/	-27%
NCCc1cc(O)c(O)cc1O	16%	15µM*	-9%	63µM*	56µM*	89µM*
COC(=O)[C@@H]1C[C@H](OC(C)=O)C(=O)[C@H]2[C@@]1(C)CC[C@H]1C(=O)O[C@H](c3ccoc3)C[C@]21C	/	/	/	-2%	/	?
O=C(c1ccccc1)c1cn(CC(=O)N2CCOCC2)c2ccccc12	10%	24µM*	6%[11.4 µM]	13%	13%[11.4 µM]	-1%
CCCc1[nH][nH]c(=O)c1C(c1ccc(Cl)cc1)C(C#N)C#N (stereo not given)	-8%	21µM*	6%	6%	3.2µM*	-41%
CCCCCn1c(SCCCC)nc2c1c(=O)[nH]c(=O)n2C	2%	27µM*	-1%[57.1 µM]	?	-12%[57.1 µM]	?
CC(=O)C1=C(O)[C@@H]2[C@@H]3c4c[nH]c5cccc(c45)C[C@@H]3C(C)(C)N2C1=O	/	/	/	-15%	/	?
Cc1cccc(-n2c(O)c(C=Nc3ccc(Br)cn3)c(=O)[nH]c2=O)c1	-1%	6µM*	-4%[57.1 µM]	-15%	8%[57.1 µM]	20µM*
OC(c1ccc(Cl)cc1)(c1cncnc1)c1ccccc1Cl (stereo not given)	/	/	/	-12%	/	?
O=C(CSc1nc(-c2ccc(Cl)cc2)[nH]c(=O)n1)Nc1cccc(Cl)c1	-7%	24µM*	12%[57.1 µM]	1%	16%[11.4 µM]	-17%
COc1ccccc1N1C(=O)NC(=O)/C(=C/c2ccc3c4c(cccc24)CC3)C1=O	10%	7.5µM*	83%	11µM*	8.9µM*	50µM*
Cn1cccc1/C=C1/C(=O)NC(=O)N(C(C)(C)C)C1=O	1%	-10%	-13%	-20%	-20%	-6%
COc1cc(OC2CCN(C(C)=O)CC2)ccc1C(=O)N1CCC(N2C(=O)OCc3ccccc32)CC1	/	/	/	17%	/	11%
O=C(O)COc1ccccc1	-8%	-5%	11%	-3%	41%	-10%
N#CC(C#N)=Cc1cc(O)c(O)c(O)c1	/	/	/	50µM*	?	22µM*
COc1ccc(C2SCC(=O)Nc3c2c(C)nn3-c2ccccc2)cc1 (stereo not given)	13%	-14%	-8%[57.1 µM]	3%	6%[57.1 µM]	-13%
CN1C(=O)N(C)C(=O)C2(Cc3c(nc4ccccn4c3=O)N3CCC(Cc4ccccc4)CC32)C1=O (stereo not given)	/	/	/	-1%	/	/
O=C1CC(=O)N(c2ccccc2F)C(=O)N1	2%	?	0%	?	-14%	-24%
O=P(c1ccccc1)(c1ccccc1)N1CC2(CC2)CC(O)(c2ccccc2)C1 (stereo not given)	/	/	/	34%	/	/
On1ccccc1=S	15%	?	-6%	/	?	22µM*
CC(C)=CCCC(C)C1CC[C@@]2(C)C3=C(CC[C@@]12C)C1(C)CCC(O)C(C)(C)C1CC3 (stereo not given in full)	/	/	/	-2%	/	35µM*
CCN(CC)C(=O)c1c(C)[nH]c(=S)c(C#N)c1-c1ccco1	-5%	2.7µM*	2%[57.1 µM]	1µM*	?	?
Brc1c(Br)c(Br)c2n[nH]nc2c1Br	/	/	14%[57.1 µM]	17%	15%[57.1 µM]	45µM*
CN(C)c1ccc(/C=C2\C(=O)NC(=O)N(CCc3ccc(F)cc3)C2=O)cc1	-17%	1.1µM*	-9%	-18%	?	40µM*
CCOc1ccc(S(=O)(=O)O)c2cccnc12	/	/	/	71µM*	/	2%
SMILES	mIDH1 inhibitor	PLK1 PBD block	TrxR1 substrate	Sfp inh	TrxR1 inh	VDR inhibitor
O=C(O)c1ccccc1SCC(=O)N1c2ccccc2Sc2ccccc21	-6%	-15%	3%	89µM*	-3%	-19%
CCOC(=O)[C@]12Cc3cc(C)ccc3[C@H]1N(C1CCCCC1)C(=O)c1cc(OC)ccc12	/	2.4µM*	/	/	/	/
Cc1[nH]c(=S)c(C#N)c2c1CCCC2	3%	27µM*	-8%	1%	?	?
CCOc1ccc(-n2c(/C=C/c3ccccc3)nc3ccccc3c2=O)cc1	-3%	/	-5%[57.1 µM]	/	-3%[57.1 µM]	11%
COc1ccc(/C=C/C=C2C(=O)NC(=S)NC2=O)cc1	?	0.53µM*	-6%	/	7.1µM*	?
CCC1(O)C(=O)OCc2c1cc1n(c2=O)Cc2cc3cc(O)ccc3nc2-1 (stereo not given)	-11%	12µM*	28%	/	1%	-24%
C[C@@H]1OC=C2[C@@H](O)[C@H]3O[C@H]3C(=O)[C@@]23[C@H]1[C@H]1C2=C([C@@H](O)[C@H]4O[C@@H]4C2=O)[C@@H]3O[C@@H]1C	/	/	/	23%	/	/
Clc1cccc(C2NCc3ccccc3-n3cccc32)c1 (stereo not given)	-3%	30µM*	2%	3%	?	-9%
CCN1C(=O)/C(=C/c2ccc(N(CC)CC)cc2OC)C(=O)NC1=S	15%	1.1µM*	-3%	?	?	?
CC(=O)/C=C/c1ccccc1	-9%	-12%	8%[57.1 µM]	/	16%[57.1 µM]	-9%
Cc1ccc(N2C(=O)NC(=O)/C(=C/c3cnc(-c4ccccc4)nc3)C2=O)cc1C	4%	4.2µM*	2%	?	6.3µM*	32µM*
CC1=C[C@H]2[C@]3(O)C(C=C(CO)C[C@]2(O)C1=O)[C@@H]1C(C)(C)[C@]1(O)[C@H](O)[C@H]3C (stereo not given in full)	/	/	/	4%	/	4%
O=c1[nH]c(O)c(/C=C2\C=Nc3ccc(OCc4ccccc4)cc32)c(=O)[nH]1	-11%	24µM*	-11%	4%	-26%	-29%
O=C(O)Cn1cc(/C=C2\C(=O)NC(=O)N(c3ccc(F)cc3)C2=O)c2ccccc21	/	/	/	-4%	/	/
C=Cn1ccnc1P(=S)(c1c(C)nn(-c2ccccc2)c1C)c1nccn1C=C	0%	2%	-5%	-3%	9%	14%
O=C1NC(=S)NC(=O)C1=Cc1ccc2c(c1)CCN2CCCCl	-18%	2.7µM*	-6%	16µM*	28µM*	?
NC(=O)Cn1cc(C=C2C(=O)NC(=O)NC2=O)c2ccccc21	0%	?	1%	-18%	?	-11%
O=C1NC(=O)N(c2ccccc2)C(=O)/C1=C\c1ccc2c3c(cccc13)CC2	/	/	/	40µM*	/	/

Screening results: PubChem, National Center for Advancing Translational Sciences (NCATS)
